Data from PubChem BioAssay (Tox21).
Where “and” joins values, the source holds several entries; their conditions need not be identical. Equal values may be shown once. Inconclusive results are not listed. A call without a number means that no potency is given here. Calls of active or inactive are those of the source. The call rests on the fitted dose curve.
Potency means the concentration at half of the fitted maximal effect.

Assay: qHTS assay for small molecule agonists of the p53 signaling pathway - cell viability (AID 651633); further: nearly all actives have a fitted effect of over 30% in size
Conditions: p53RE-bla HCT-116 viability, ATP luminescence, 16 h; series mostly up to 83.3 µM
Text: National Center for Advancing Translational Sciences [NCATS]
NIH Chemical Genomics Center [NCGC]
U.S. Environmental Protection Agency [EPA]
National Institutes of Environmental Health Sciences [NIEHS]
National Toxicology Program [NTP]
U.S. Food and Drug Administration [FDA]
p53, a tumor suppressor protein, is activated following cellular insult, including DNA damage and other cellular stresses. The activation of p53 regulates cell fate by inducing DNA repair, cell cycle arrest, apoptosis, or cellular senescence. The activation of p53, therefore, is a good indicator of DNA damage and other cellular stresses. […] The activation of the reporter gene under culture conditions can be detected by fluorescence intensity. This cell line was used to screen the Tox21 compound library in a 1536-well plate format and to identify agonists that activate the p53 signaling pathway.
Tox21 Assay Protocol Summary:
The p53RE-bla cells were dispensed at 4,000 cells/5 ul/well in 1536-well black wall/clear bottom plates using a Multidrop dispenser. After the assay plates were incubated at a 37 C/5% CO2 incubator for 5 hours, 23 nL of compounds dissolved in DMSO, positive controls or DMSO only was transferred to the assay plate by a pin tool. The plates were incubated at 37 C for 16 hours. After 1 uL of LiveBLAzerTM B/G FRET substrate was added using a Flying Reagent Dispenser, the plates were incubated at room temperature for 2 hours, and fluorescence intensity was measured by an Envision plate reader.
For cell viability readout that measures cytotoxicity, 4 ul/well of CellTiter-Glo reagent was added into the assay plates using a Flying Reagent Dispenser. After 30 min incubation at room temperature, the luminescence intensity in the plates was measured using a ViewLux plate reader.
With `Cc1ccc(C(C)(C)C)cc1` the Potency was “inactive”. With `O=C(CCCN1CCC(O)(c2ccc(Cl)cc2)CC1)c1ccc(F)cc1` the Potency was “inactive”. In the case of `O=C(O)CCCCCCCCCCCC(=O)O`, the Potency is reported as “inactive”. For `O=C(O)COCCN1CCN(C(c2ccccc2)c2ccc(Cl)cc2)CC1` (stereo not given), the Potency was “inactive”. With `C1COCCN1` the Potency was “inactive”. With `CCC(=O)O[C@H]1[C@H](O[C@@H]2[C@@H](C)[C@H](O[C@H]3C[C@@](C)(OC)[C@@H](O)[C@H](C)O3)[C@@H](C)C(=O)O[C@H](CC)[C@@](C)(O)[C@H](O)[C@@H](C)C(=O)[C@H](C)C[C@@]2(C)O)O[C@H](C)C[C@@H]1N(C)C` the Potency was 13.3 µM (active). In the case of `C=CCCCCCCCCCC`, the Potency is reported as “inactive”. With `CC/C(=C(/CC)c1ccc(O)cc1)c1ccc(O)cc1` the Potency was 60.6 µM (active). For `CC(C)[C@@H]1CC[C@@H](C)CC1=O`, the Potency was “inactive”. For `Cc1ccc(C)c(O)c1`, the Potency was “inactive”. For `O=C(O)c1cc(=O)[nH]c(=O)[nH]1`, the Potency was “inactive”. In the case of `NCCOCCO`, the Potency is reported as “inactive”. For `c1ccc2cc3ccccc3cc2c1`, the Potency was “inactive”. For `CN(Cc1cnc2nc(N)nc(N)c2n1)c1ccc(C(=O)N[C@@H](CCC(=O)O)C(=O)O)cc1`, the Potency was 168 nM (active) and 48.6 nM (active). For `CCCOCCO`, the Potency was “inactive”. In the case of `CC1(C)C(C=C(Cl)Cl)C1C(=O)OCc1cccc(Oc2ccccc2)c1` (stereo not given), the Potency is reported as “inactive”. With `CN(C)/N=N/c1nc[nH]c1C(N)=O` the Potency was “inactive”. With `COc1ccc(-c2coc3cc(O)cc(O)c3c2=O)cc1` the Potency was “inactive”. In the case of `Oc1ccc(C(c2ccc(O)cc2)C(Cl)(Cl)Cl)cc1`, the Potency is reported as 68.3 µM (active). With `CC(C)(C)c1cccc(C(C)(C)C)c1O` the Potency was “inactive”. For `CC(=O)Oc1c(C)c(C)c2c(c1C)CC[C@@](C)(CCC[C@H](C)CCC[C@H](C)CCCC(C)C)O2`, the Potency was “inactive”. For `NCCN`, the Potency was “inactive”. In the case of `Brc1nc2ccccc2s1`, the Potency is reported as “inactive”. In the case of `Cc1ccc([N+](=O)[O-])c(C)c1`, the Potency is reported as “inactive”. For `C=C1C[C@H]2[C@@H]3C=C(C)C4=CC(=O)CC[C@]4(C)[C@H]3CC[C@]2(C)[C@@]1(OC(C)=O)C(C)=O`, the Potency was “inactive”. In the case of `C[C@]12CC[C@@H]3c4ccc(O)cc4CC[C@H]3[C@@H]1CC[C@@H]2O`, the Potency is reported as “inactive”. With `CN(C)CCCN1c2ccccc2Sc2ccc(Cl)cc21` the Potency was “inactive”. With `O=C1OC2(c3ccccc31)c1cc(I)c(O)c(I)c1Oc1c2cc(I)c(O)c1I` the Potency was “inactive”. With `O=C1CCc2ccccc2O1` the Potency was “inactive”. For `Cc1ccc(N)c([N+](=O)[O-])c1`, the Potency was “inactive”. In the case of `Nc1cc(Cl)c(N)c(Cl)c1`, the Potency is reported as “inactive”. With `C[C@]12CC[C@@H]3c4ccc(O)cc4CC[C@H]3[C@@H]1CC[C@H]2O` the Potency was “inactive”. In the case of `O=[Se](O)O`, the Potency is reported as “inactive”. In the case of `COc1cc([C@H]2Oc3cc([C@H]4Oc5cc(O)cc(O)c5C(=O)[C@@H]4O)ccc3O[C@@H]2CO)ccc1O`, the Potency is reported as “inactive”. For `O=C(O)c1ccc(O)cc1`, the Potency was “inactive”. With `CN1CCOCC1` the Potency was “inactive”. For `O=Cc1ccccc1C=O`, the Potency was 11.9 µM (active) and 12.2 µM (active). For `C=C[Si](OCCOC)(OCCOC)OCCOC`, the Potency was “inactive”. For `C=CC(=O)OCCCC`, the Potency was “inactive”. For `CC1(C)NC(=O)N(c2ccc([N+](=O)[O-])c(C(F)(F)F)c2)C1=O`, the Potency was “inactive”.
